# Bioassay records as filed in PubChem BioAssay.
# Compounds with a hit are over-represented: about 2.5% of the library has one in this group of screens.
# MEKK3 PB1 HTS – modulators of MEKK3-MEK5 PB1 binding, primary screen, biochemical, wildtype MEKK3, multiplex bead flow cytometry, Alexa488-MEK5; Mitogen-activated protein kinase kinase kinase 3 (Homo sapiens), Q99759; bead-based flow cytometry, Alexa488-MEK5 binding to MEKK3; actives lie on both sides; 0 = blocked by unlabeled MEK5, 100 = vehicle; binding response (% of control), % at 10 µM; actives 1.4% (n = 290,000);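 active means binding response more than 3 SD above or below the average of its plate-row segment, actives on both sides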;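 further: Alexa488 bead fluorescence after subtracting the streptavidin-only scavenger bead signal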
# MEKK2 mut-MEK5 – MEK5 binding signal on mutant MEKK2 PB1, primary screen, biochemical, multiplex bead flow cytometry, Alexa488-MEK5 | Alexa488-MEK5 binding to MEKK2 mutant | percent response, % at 10 µM | actives 0.35% (n = 290,000) | AID 1530, 2009; in the data active means percent response above about 24%, passing the limit was not always enough
# GRK2 inh – compounds blocking aptamer binding on GRK2 – biochemical, human GRK2, bead flow cytometry, HTS, primary screen. inhibition of aptamer binding, % at 10 µM. AID 488847, 2010. actives 0.59% (n = 330,000). FAM-aptamer displacement from GRK2. Beta-adrenergic receptor kinase 1 (Homo sapiens), P25098;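 active means inhibition of aptamer binding above 40%, roughly 3 SD of noise, on plates passing a quality check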;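 further: median bead fluorescence of bound FAM aptamer so fluorescent compounds give negative values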
# Target sequence (P25098 whole entry, looked up): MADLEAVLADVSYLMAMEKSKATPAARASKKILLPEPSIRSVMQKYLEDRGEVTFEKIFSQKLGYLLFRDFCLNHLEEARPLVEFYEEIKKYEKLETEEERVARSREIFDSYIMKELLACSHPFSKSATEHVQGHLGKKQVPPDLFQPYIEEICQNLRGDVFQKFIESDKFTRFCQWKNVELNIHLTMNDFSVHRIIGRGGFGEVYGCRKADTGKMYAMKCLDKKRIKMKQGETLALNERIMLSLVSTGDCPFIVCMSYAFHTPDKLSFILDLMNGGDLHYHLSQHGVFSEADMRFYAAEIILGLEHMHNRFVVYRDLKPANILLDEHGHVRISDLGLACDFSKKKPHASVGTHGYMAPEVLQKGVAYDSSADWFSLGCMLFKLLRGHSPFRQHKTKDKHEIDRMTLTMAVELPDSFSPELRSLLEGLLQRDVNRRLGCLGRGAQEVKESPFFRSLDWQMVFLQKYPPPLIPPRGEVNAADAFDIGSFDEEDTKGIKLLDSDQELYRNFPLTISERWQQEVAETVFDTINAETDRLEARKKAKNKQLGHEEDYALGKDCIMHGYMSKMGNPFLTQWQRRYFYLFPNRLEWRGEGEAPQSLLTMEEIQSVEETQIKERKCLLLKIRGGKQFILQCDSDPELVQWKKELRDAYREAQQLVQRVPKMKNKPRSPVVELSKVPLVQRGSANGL
# MEKK2 WT-MEK5 – modulators of MEK5 binding to wildtype MEKK2, primary screen, biochemical, multiplex bead flow cytometry, Alexa488-MEK5; Alexa488-MEK5 binding to MEKK2 WT; actives lie on both sides; binding response (% of control), % at 10 µM; actives 1.1% (n = 290,000); AID 1531, 2009; in the data active means binding response below about 67% or above about 130%
# MEKK2wt confirm – modulators of MEK5 binding to wildtype MEKK2, confirmation, biochemical, single concentration, multiplex bead flow cytometry; shares compounds with MEKK3 PB1 HTS; Alexa488-MEK5 binding to MEKK2 WT; actives lie on both sides; binding response (% of control), % at 10 µM; actives 2.4% (n = 5,900); AID 1892, 2009; in the data active means binding response below about 16% or above about 210%; inactive means in between
# MEKK2mut-MEK5 – mutant MEKK2 PB1-MEK5 binding signal retest – biochemical, single concentration, multiplex bead flow cytometry, confirmation. percent response, % at 10 µM. Alexa488-MEK5 binding to MEKK2 mutant. AID 1893, 2009. shares compounds with MEKK3 PB1 HTS. actives 2% (n = 5,900); in the data active means percent response mostly above about 71%, no sharp cut-off; inactive means mostly below about 38%;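 further: higher means compound restores mutant binding toward wildtype level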
# MEKK3-MEK5 inh – MEKK3 wild-type PB1 binding to MEK5, inhibitors, confirmation, biochemical, bead multiplex flow cytometry, single concentration, wildtype. shares compounds with MEKK3 PB1 HTS. Alexa488-MEK5 binding to MEKK3; active compounds read low. binding response (% of control), % at 10 µM. actives 1.8% (n = 5,900). AID 1894, 2009;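 active means binding response below 72% of control, or above a set upper limit, though filed actives all read lower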;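 further: lower values mean stronger disruption of MEK5 binding to MEKK3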
# Hits are given with their value; – = inactive; · = no result given; ! = not active in a repeat; [ ] = dose if it differs, or a comment.
SMILES,MEKK3 PB1 HTS,MEKK2 mut-MEK5,GRK2 inh,MEKK2 WT-MEK5,MEKK2wt confirm,MEKK2mut-MEK5,MEKK3-MEK5 inh
COc1ccc(-c2nnc(Nc3ccc(S(=O)(=O)Nc4nccs4)cc3)c3ccccc23)cc1,–,–,·,–,·,·,·
Cc1ccc(-c2csc(N3CCN(S(=O)(=O)c4ccc5c(c4)NC(=O)CO5)CC3)n2)cc1,–,–,–,–,·,·,·
CCCOc1cccc(C(=O)NC(=S)Nc2cccc(NC(=O)c3ccccc3Cl)c2)c1,–,–,–,–,·,·,·
CCOc1ccc(N2C(=O)CSC23CCCCC3)cc1,–,–,–,–,·,·,·
O=C(NCc1ccco1)C1CC(c2ccc(F)cc2)=NO1 (stereo not drawn),73.0[inhibitor],–,–,–,–,–,–
Cc1csc2nc(NC(=O)c3ccccc3)sc(=O)c12,130,–,–,–,–,–,–
Cc1csc2c(=O)sc(NC(=O)c3ccc(F)cc3)nc12,–,–,–,–,·,·,·
O=C(Nc1ccc(-n2ccc(C(F)(F)F)n2)cc1)Nc1cccc(Cl)c1,141,74,–,245,–,–,–
CCOc1ccc(NC(=O)c2sc3nc(N4CCOCC4)c4c(c3c2N)CC(C)(C)OC4)cc1,–,–,–,–,·,·,·
COc1ccc(-c2nn(-c3ccccc3C)cc2CNCCc2cnc[nH]2)cc1F,–,–,–,149,–,–,–
CN(C)CCCN1C(=O)C(O)=C(C(=O)c2cccs2)C1c1cccc([N+](=O)[O-])c1 (stereo not drawn),2.0[inhibitor],–,–,1.0[inhibitor],–,–,–
COc1cc(OC)c(N(C)S(=O)(=O)c2cccc(C(=O)OCC(=O)c3c[nH]c4ccccc34)c2)cc1Cl,–,–,–,–,·,·,·
COc1ccc(CN(C)CC2CCCN(CCc3ccc(F)cc3)C2)cc1OC (stereo not drawn),–,–,–,–,·,·,·
N#C/C(=C\C=C\c1ccccc1[N+](=O)[O-])c1nc(-c2ccc3c(c2)OCO3)cs1,–,30.0,–,24.0,–,–,–
O=C(Cc1ccc(Cl)cc1)N1CCN(C(=O)c2ccco2)CC1,–,–,–,–,·,·,·
N/C(=N\OC(=O)c1cc(-c2ccccc2)nc2ccccc12)c1ccc(Cl)cc1,–,–,–,–,·,·,·
Cc1ccc(OCC(=O)N/N=C/c2ccncc2)cc1C,–,–,–,–,·,·,·
Nc1nonc1C(=O)NCCNCc1ccccc1OCc1ccc(F)cc1,–,–,–,153,–,–,–
CN1CCc2c(sc3nc(SCC(N)=O)n(-c4ccccc4)c(=O)c23)C1,–,79.0,–,–,–,–,–
COc1ccc(-c2c(-c3ccc(OCC(=O)NN)cc3O)n[nH]c2C(F)(F)F)cc1,130,–,–,–,–,–,–
COc1ccc(NC2CC(=O)N(c3cccc(C)c3)C2=O)cc1 (stereo not drawn),–,–,–,–,·,·,·
Cc1c(/C=N\NC(=O)C2COc3ccccc3O2)c2ccccc2n1C (stereo not drawn),–,–,–,26[inhibitor],–,–,–
C=CCN1C(=O)c2ccc(C(=O)NCC(c3ccccc3)N(C)C)cc2C1=O (stereo not drawn),–,–,–,–,·,·,·
COc1ccc(NS(=O)(=O)c2cccc3cccnc23)cc1,72.0[inhibitor],–,–,–,–,–,–
